Data reported in PubChem BioAssay (NCI).
The panel holds about 83,000 compounds, 20% with a hit somewhere; the sample as a whole holds those more often.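 Cells were grown in 96-well plates and exposed to the test compound at a single concentration for 48 hours; results are reported as percent growth, with values below 10 considered active.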 Calls of active or inactive are those of the source.

Columns and labels:
Test in all cases: NCI-60 one-dose screen, 48 h (100 = growth as untreated, 0 = no growth, -100 = all killed)
Settings in all cases: 10 µM unless noted
HCT-15 colon = test system: HCT-15 colon
SNB-75 CNS = test system: SNB-75 CNS
SNB-19 CNS = test system: SNB-19 CNS
U251 CNS = test system: U251 CNS
PC-3 prostate = test system: PC-3 prostate
SK-MEL-5 melanoma = test system: SK-MEL-5 melanoma
UACC-62 melanoma = test system: UACC-62 melanoma
LOX IMVI melanoma = test system: LOX IMVI melanoma
SK-MEL-28 melanoma = test system: SK-MEL-28 melanoma

Row | Compound | growth (HCT-15 colon) | growth (SNB-75 CNS) | growth (SNB-19 CNS) | growth (U251 CNS) | growth (PC-3 prostate) | growth (SK-MEL-5 melanoma) | growth (UACC-62 melanoma) | growth (LOX IMVI melanoma) | growth (SK-MEL-28 melanoma)
1 | COc1ccc(OC)c(CCn2cncc2-c2c[nH]c3ccccc23)c1 | 71.4% (inactive) | 3.33% (active) | 85.1% (inactive) | 87.8% (inactive) | 71.4% (inactive) | 49.7% (inactive) | 59.2% (inactive) | 79.6% (inactive) | 90.3% (inactive)
2 | C[C@H]1[C@H](C)CC[C@]2(C(=O)Nc3ccc4ncccc4c3)CC[C@]3(C)C(=CC[C@@H]4[C@@]5(C)CCCNC(C)(C)[C@@H]5CC[C@]43C)[C@H]12 | -83.7% (active) | 78.2% (inactive) | -59.6% (active) | -86.3% (active) | -4.73% (active) |  | -74.5% (active) | -89.7% (active) | -67.3% (active)
3 | CCCN1[C@@H]2CC[C@H]1/C(=C\c1ccc(OC)c(OC)c1)C(=O)/C2=C/c1ccc(OC)c(OC)c1 | 41.6% (inactive) | 61.1% (inactive) | 56.7% (inactive) | 40.7% (inactive) | 44.3% (inactive) | 18.1% (inactive) | 32% (inactive) | 32.5% (inactive) | 
4 | COc1cc(/C=C\c2cc(/C=C\c3ccc(O)c(OC)c3)n(C(=O)COc3ccccc3)n2)ccc1O | 9.64% (active) | 22.7% (inactive) | 14.8% (inactive) | 8.81% (active) | 8.49% (active) | -28.8% (active) | 4.88% (active) | 3.23% (active) | 18.4% (inactive)
5 | O=C(Nc1ccc(F)cc1)Nc1ccc(NC(=O)c2cc(Cl)nc3ccccc23)cc1 | 98.7% (inactive) | 67.2% (inactive) | 49.7% (inactive) | 62.8% (inactive) | 59.4% (inactive) |  | 72% (inactive) | 55% (inactive) | 77.7% (inactive)
